From PubChem
4-MU autofl: 4-MU region autofluorescence | 59,000 tested, 11% active | compound autofluorescence, 340/450 nm, 4-MU equivalents; hits give high values | AID 589 | max dye-equivalent concentration, M; in the data active = max dye-equivalent concentration above about 10 nM; inconclusive = mostly about 1.1 nM to 9.6 nM
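Intrinsic fluorescence at 340/450 nm (ex/em) was read after 15 min at room temperature in pH 8.0, 100 mM Tris. Each compound concentration expressed as 4-MU-equivalent concentration from a six-point 4-MU standard series on each plate.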
A350 fluor: compound fluoresces in the Alexa 350 spectral region; Compound autofluorescence, 340/450 nm, Alexa 350 dye-equivalents; hits give high values; max dye-equivalent concentration, M; 59,000 tested, 11% active; in the data active = max dye-equivalent concentration above about 10 nM; inconclusive = mostly about 1.1 nM to 9.6 nM
CRE Fsk mod: modulators of forskolin-stimulated CRE signaling in CHO cells. CHO CRE-bla reporter (cAMP response element driving beta-lactamase), forskolin EC10, beta-lactamase ratio. 71,000 tested, 2.5% active. Potency, µM (titrated, usually from 38.2 µM), without a hit: at the top dose activity change, negative = inhibition, hits mostly activators; active = well fitted activation curve with a large enough effect in the signal ratio, with a control signal flat, not every such curve was filed as active; inconclusive = small, poorly fitted or top-dose-only effect, or effect the other way, or a change in a side signal; the % refers to the signal ratio; note: potency is the fitted concentration of half-maximal effect; % of control where 0% means no effect
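Reporter-gene assay: CHO cells with beta-lactamase behind cAMP responsive elements, co-treated with compound and EC10 NKH 477 for 3 hours at 37 degrees Celsius. Activity came from the 460/530 nm CCF4 emission ratio.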
AID923: qHTS Assay for Allosteric/Competitive Inhibitors of Caspase-1: Spectroscopic Profiling in AFC Spectral Region; compound fluorescence, AFC spectral region (405/520 nm); Potency, µM (top dose mostly 57.5 µM), for inactives: top-dose fluorescence increase, usual class: activators; 75,000 tested, 1.1% active; AID 923, 2007; note: potency is the fitted concentration of half-maximal effect; 0% is about no effect
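Compound autofluorescence profiled at 405 nm ex/520 nm em during kinetic caspase 1 run (50 nM enzyme, 5 uM Ac-WEHD-AFC, HEPES pH 7.5, 10 mM DTT). Titration up to 57 uM; baseline from regression intercept, normalized to AFC standard curve.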
HADH2 inh: inhibitors of human HADH2 dehydrogenase | Q99714 | recombinant HADH2, NADH fluorescence, beta-hydroxybutyryl-CoA | Potency, µM (series often up to 57.1 µM), without a hit: top-dose activity change, negative = inhibition, most hits filed as inhibitors | 73,000 tested, 3.4% active; note: potency is the fitted concentration of half-maximal effect; % is set by controls: 0 for no effect and ±100 for the full control effect; nearly all actives have a fitted effect of over 60% in size
Target sequence (Q99714 whole entry, looked up, one chain of several): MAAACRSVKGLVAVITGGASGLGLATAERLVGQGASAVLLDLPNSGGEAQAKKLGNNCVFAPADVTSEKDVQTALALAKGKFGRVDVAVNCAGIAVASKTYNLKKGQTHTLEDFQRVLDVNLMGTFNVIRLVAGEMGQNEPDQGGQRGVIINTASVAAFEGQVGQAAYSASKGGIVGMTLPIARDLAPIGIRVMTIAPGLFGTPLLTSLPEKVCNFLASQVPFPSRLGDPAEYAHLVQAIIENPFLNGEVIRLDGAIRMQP
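His-tagged recombinant enzyme from E. coli, 20 nM, preincubated 15 min RT with compound; reaction started with 1 mM NAD+ and 90 uM beta-hydroxybutyryl-CoA in 100 mM Tris-HCl pH 9.0. NADH fluorescence (ex 360/em 450) read over 4 min; last-minus-first difference.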
HSD17B inh: HSD17B dehydrogenase inhibition. Q99714. recombinant HSD17B10, NADH fluorescence kinetic. Potency, µM (highest dose often 57.1 µM), inactives show at the top dose activity change, negative = inhibition, hits mostly inhibitors. 75,000 tested, 7.6% active;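 note: the protocol describes HADH2 (HSD17B10) and not the HSD17B4 of the title; potency is the fitted concentration of half-maximal effect; % is set by controls: 0 for no effect and ±100 for the full control effect; nearly all actives have a fitted effect of over 70% in size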
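Enzyme plus compound, 15 min room temperature; substrate mix added (NAD+ 1 mM, beta-hydroxybutyryl-CoA 90 uM final); plates read kinetically for NADH fluorescence. HADH2 was His-tagged, E. coli-derived, 20 nM.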
The depositor's hits bear a star; i = inactive; ? = inconclusive; · = no result shown; [ ] = another dose, or the depositor's remark. Compounds with a hit are over-represented: about 14% of the library has one in this group of screens. Unless noted, calls come from the whole dose curve; as a rule, active = well fitted curve in the direction sought with a large enough effect; inconclusive = small, poorly fitted or top-dose-only effect, or another doubt; inactive = no such curve, though single readings can be large; an effect the other way counts as inactive or inconclusive.

SMILES	4-MU autofl	A350 fluor	CRE Fsk mod	AID923	HADH2 inh	HSD17B inh
COc1ccc(-c2nc(C#N)c(NCc3ccc(F)cc3)o2)cc1OC	?	?	3.98µM*	0.1%	?	31.6µM*
COc1cc2c(cc1OC)C1C(=O)c3ccc4c(c3OC1CO2)C=CC(C)(C)O4 (stereo unspecified)	·	·	·	0.9%	·	1.7%
CCCCC1CC1C(=O)Nc1ccc(OC)c(OC)c1 (stereo unspecified)	i	i	·	·	·	·
CCCC(=O)OC(=O)CCC	·	·	-5.4%	-0.6%	1.6%	4.0%
COc1ccccc1-c1cncnc1NCCNC(C)=O	i	i	-0.2%	0.9%	15.8µM*	?
Cc1ccc(S(=O)(=O)OCC(=O)O)cc1	i	i	-4.9%[7.6 µM]	1.6%[11.5 µM]	6.1%[11.4 µM]	3.8%[11.4 µM]
O=C(N=c1nc2ccccn2s1)c1ccccc1	1.18e-08M*	1.17e-08M*	-11.2%	-1.3%	-7.8%	0.1%
CCC(=O)Nc1cc2c(cc1C(C)=O)OCCO2	·	·	21.2%	-0.1%	10.4%	31.6µM*
O=C(O)c1ccc(Cl)c(Cl)c1	·	·	-9.0%	-0.2%	-5.4%	0.9%
Nc1nc(N)c2nn(-c3ccc(C(=O)O)cc3)nc2n1	1.86e-07M*	2.14e-07M*	-2.6%[7.6 µM]	4.8%[11.5 µM]	25.3%[11.4 µM]	3.98µM*
COc1ccc(CC(=O)N(Cc2cc3cc(OC)ccc3[nH]c2=O)C(C)C)cc1	2.2e-07M*	2.82e-07M*	?	-1.7%	-13.7%	31.6µM*
O=C1C=CC2=C3c4cc(O)c(O)cc4C[C@@]3(O)COC2=C1O	i	i	?	·	0.126µM*	·
CCN1C(=O)c2c(C)nc3ccccc3c2C1=O	i	i	?	3.5%	-13.7%	6.0%
Nc1ccc2c(c1)C(=O)c1ccccc1C2=O	·	·	7.94µM*	0.5%	5.4%	0.9%
NCCSc1nc(-c2ccccc2)c(-c2ccccc2)o1	i	i	?	-1.4%[11.5 µM]	4.6%[11.4 µM]	1µM*
COc1cc(OC)c(C2CC(=O)N3CN(C)CSC3=C2C#N)cc1OC (stereo unspecified)	·	·	22.1%	-0.6%	2.51µM*	?
N#Cc1nc(-c2ccco2)oc1NCc1ccc(F)cc1	?	?	?	1.4%	?	31.6µM*
CCCc1cc(C(=O)Nc2sc3c(c2C#N)CCC3)no1	·	·	?	2.6%	15.8µM*	?
O=S(=O)(Nc1ncnc2sc3c(c12)CCC3)c1ccc(Cl)s1	?	?	11.8%	3.1%	?	25.1µM*
Cc1nc2cnc(N3CCOCC3)nc2n(CCc2ccccc2)c1=O	1.03e-08M*	1.33e-08M*	12.6µM*	8.2%	19.6%	?
N[C@@H](CSc1nc2ccccn2c1[N+](=O)[O-])C(=O)O	i	i	6.7%[7.6 µM]	0.0%[11.5 µM]	-1.8%[11.4 µM]	1.8%[11.4 µM]
O=C(CCSc1nc(-c2ccco2)cc(C(F)(F)F)n1)N1CCCc2ccccc21	i	i	14.5%	-2.3%	-6.8%	-21.4%
CCN(CC)S(=O)(=O)c1ccc(C(=O)OCn2nnc3ccccc3c2=O)cc1	i	i	-1.5%	-0.3%	3.0%	-1.6%
COc1ccc(-c2nc(C#N)c(NCc3ccccc3Cl)o2)cc1OC	?	?	?	-0.9%	31.6µM*	25.1µM*
CC1C(=O)OC2CC34C5CC(C(C)(C)C)C36C(OC(=O)C6O)OC4(C(=O)O5)C21O (stereo unspecified)	·	·	·	-0.4%	·	8.2%
SMILES	4-MU autofl	A350 fluor	CRE Fsk mod	AID923	HADH2 inh	HSD17B inh
CCN1C(=O)/C(=C/N(C)C)c2ccccc21	1.12e-08M*	?	?	-0.3%	-15.1%	?
NC(=O)NC(N)=O	·	·	-0.4%	0.2%	-2.8%	1.4%
CCOC(=O)CCc1c(C)c2ccc(OCC(=O)N(CC)CC)c(C)c2oc1=O	1.4e-08M*	1.33e-08M*	0.0%	-0.1%	20µM*	25.1µM*
c1ccc(-c2ccccc2-c2nc(-c3cccnc3)no2)cc1	1.25e-08M*	1.27e-08M*	10µM*	-0.5%	13.3%	-14.6%
CN(C)CCCN1C(=O)c2oc3ccccc3c(=O)c2C1c1cccs1 (stereo unspecified)	2.33e-08M*	3.02e-08M*	-3.4%	7.9%	4.7%	-19.5%
COc1c2ccoc2nc2c(OC)c(OC[C@H](O)C(C)(C)O)ccc12	1.61e-08M*	1.64e-08M*	16.3%	0.4%[25.7 µM]	39.8µM*	12.6µM*
COc1ccc(Br)cc1C1CC(=O)N2CN(C)CSC2=C1C#N (stereo unspecified)	·	·	13.6%	-1.3%	2µM*	?
O=c1cc(C(F)F)oc2c1ccc1ccccc12	·	·	14.1%	0.8%	9.5%	25.1µM*
COc1cccc(C(=O)N(Cc2cc3cc(C)ccc3[nH]c2=O)C(C)C)c1	?	?	-3.5%	-0.8%	-5.8%	?
c1cncc(CNc2ncncc2-c2cccnc2)c1	i	i	3.0%	0.5%	4.2%	-0.1%
Cc1ccc(S(=O)(=O)O[C@H]2C[C@@H](C(C)(C)C)CC[C@@H]2c2ccccc2)cc1	i	i	?	-1.1%[11.5 µM]	-3.7%[11.4 µM]	0.9%[11.4 µM]
CCOC(=O)c1nn(-c2sc(C(=O)OC)c(C)c2C(=O)OC)cc1O	i	i	13.3%	-0.3%	-3.1%	5.2%
O=C(Nc1ccccc1-c1nnn(CC(=O)N2CCCc3ccccc32)n1)c1ccco1	i	i	29.1%	-0.4%	-10.9%	31.6µM*
COCC(=O)N1CCC[C@@]2(CCN(Cc3ccccc3)C2)C1	i	i	-0.3%	0.1%	2.0%	7.2%
O=C(c1cnc(N2CCN(c3ncccn3)CC2)c2ccccc12)N1CCN(c2ncccn2)CC1	?	?	-5.3%	-1.3%	-8.5%	-7.5%
Cc1c(NC(=O)c2cc(-n3cnnc3)ccc2Cl)cccc1-c1nc2ccccc2o1	i	i	?	-0.6%	17.6%	-12.9%
O=C1CC(c2ccccc2)Cc2nc(N3CCc4ccccc43)ncc21 (stereo unspecified)	3.38e-07M*	3.4e-07M*	?	1.3%	12.6µM*	-9.4%
CC1CCC(C(=O)O)NC1c1ccc(-c2ccco2)cc1 (stereo unspecified)	·	·	·	4.1%[11.5 µM]	-3.3%[11.4 µM]	1.9%[11.4 µM]
N#Cc1nc(Cc2ccccc2)oc1NCc1ccccc1Cl	i	i	?	-1.2%	-2.2%	-11.4%
CCCN(S(=O)(=O)c1ccc(OCC)cc1)S(=O)(=O)c1cccs1	i	i	1.3%	0.0%	1.9%	-19.6%
C(=N\n1cnnc1)/c1cn(Cc2ccccc2)c2ccccc12	·	·	?	-1.9%	?	-11.3%
